The text below walks through data of PubChem BioAssay AID686978 (National Center for Advancing Translational Sciences (NCATS), 2013).

SMILES strings stand for the structures. Out of some 420,000 compounds screened, about 64,000 (15%) were called active. Inconclusive results (about 27%) are left out. The call rests on the fitted dose curve; in most records, active means well fitted inhibition curve with a large enough effect; inconclusive means small, poorly fitted or top-dose-only effect; inactive means flat fitted curve, though single readings scatter. Only a sample is shown. Entries that show only a call come without a potency.
Potency means the concentration at half of the fitted maximal effect.

The experiment can be described thus: qHTS for Inhibitors of human tyrosyl-DNA phosphodiesterase 1 (TDP1): qHTS in cells in absence of CPT. Further: nearly all actives have a fitted effect of over 55% in size. Conditions: DT40 Tdp1-/- hTDP1 cells, no CPT, ATP luminescence, 48 h; activity change, negative = growth inhibition: at 46.2 µM (top of the series). In a few lines: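 Luminescent ATP content (CellTiter-Glo) served as the growth readout. Knockout chicken DT40 cells expressing human TDP1 were exposed to compounds without camptothecin for a minimum 48 hr at 37 °C.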
On to `CCOC(=O)c1c(C)c(C(=O)NCCc2ccc(S(N)(=O)=O)cc2)c(C)n1CC`, for which the Potency result was “inactive”.
Then `COc1cccc(N2C(=O)CN(Cc3ccccc3)C2=S)c1`, with “inactive”; and `Cc1ccc(-n2c(C)nnc2SCC(=O)NC2CC2)cc1`, with “inactive”.
Regarding `O=C(NCCCN1CCCC1=O)c1cccc(S(=O)(=O)NCc2ccccc2)c1`, the Potency entry is “inactive”.
With `CCSc1ncc(Cl)c(C(=O)Nc2c(C(=O)c3ccccc3)oc3ccccc23)n1` the entry was “inactive”; with `COC(C[C@@H](O)C[C@@H](O)[C@H](C)OCc1ccccc1)OC`, “inactive”; with `Cc1cc(Nc2ccc(Br)cc2F)n2ncnc2n1`, “inactive”.
In the case of `O=C(COC(=O)Cn1cnc2ccccc21)Nc1cccc2c1C(=O)c1ccccc1C2=O`, the Potency is 9.2 µM (active).
`COCCNC(=S)Nc1cc(S(=O)(=O)N2CCOCC2)ccc1N1CCCCC1`: the Potency is 16.4 µM (active).
With `C=CC[C@@H](Cc1ccc(F)cc1)C(=O)OC[C@H]1CCCN1C(=O)[C@H](CC=C)CC(=O)N(CCO)Cc1ccccc1`, the Potency was 18.4 µM (active).
On to `COc1cccc(CNC(=O)CN2C(=O)CCc3cc(S(=O)(=O)N4CCOCC4)ccc32)c1`, for which the Potency result is “inactive”.
Then `CCOc1c(Nc2cccc(Cl)c2)c(=O)c1=O`, with “inactive”.
Turning to `CC1(C(=O)NS(=O)(=O)c2cccs2)CCN1C(=O)Cc1ccc(-c2ccccc2)cc1` (stereo unspecified), the Potency result was “inactive”.
With `Cc1cc(Br)ccc1NC(=O)CCCOc1cc(=O)n(C)c2ccccc12` the figure was 25.9 µM (active); with `CC(=O)NC(CC(=O)Nc1nccs1)c1ccccc1` (stereo unspecified), “inactive”.
Regarding `COCCNC(=O)c1ccc(S(=O)(=O)c2ccc(Cl)cc2)c(NC(C)=O)c1`, the Potency result was “inactive”.
Consider `Cc1cc(C)cc(NC(=O)C2CCCN(S(=O)(=O)c3ccc4[nH]c(=O)ccc4c3)C2)c1` (stereo unspecified), for which the Potency result was “inactive”.
With `CCCCOC(=O)Nc1nccs1`, the Potency entry was “inactive”.
As to `CCCCc1nnc(NC(=O)CSc2nc(C)cc(=O)[nH]2)s1`, the Potency result is “inactive”.
As for `COc1ccc(N2CCN(C(=O)c3ccc4c(Cl)c5c(nc4c3)CCCC5)CC2)cc1`, the Potency was 20.6 µM (active).
Regarding `Cc1ccc2[nH]c3c(=O)n(CC(=O)NC(C)C)ncc3c2c1`, the Potency result is “inactive”.
Take `CN(C)c1cccc2ccccc12`: the Potency entry was “inactive”.
Then `Cc1ccc(S(=O)(=O)NCCC(=O)NNC(=O)C2COc3ccccc3O2)cc1` (stereo unspecified), with “inactive”; and `CCOC(=O)CC1(NC(=O)c2cc(COc3cncc(Cl)c3)on2)CCCCC1`, with 20.6 µM (active); and `COc1ccc(NC(=O)COc2ccc(C(=O)OCC(=O)N(C)C3CCS(=O)(=O)C3)cc2OC)cc1` (stereo unspecified), with “inactive”.
For `COc1ccc(NC(=O)COC(=O)c2ccc(NS(=O)(=O)/C=C/c3ccccc3)cc2)cc1`, the Potency entry was “inactive”.
With `COc1ccc(CC(=O)Nc2nc(-c3ccc(F)c(F)c3)cs2)cc1OC` the figure was 6.51 µM (active); with `CN1CCN(Cc2c(C(=O)N3CCc4ccccc4C3)nc3ccc(Cl)cn23)CC1`, “inactive”; with `CCN(CC)S(=O)(=O)c1ccc(Cl)c(C(=O)NCCN2CCOCC2)c1`, “inactive”.
In the case of `CC(CCn1cccn1)NC(=O)CCc1nnc(CCc2ccccc2)o1` (stereo unspecified), the Potency result was “inactive”.
With `CCc1ccccc1NC(=S)N(CCN1CCCCCC1)Cc1ccco1` the entry was “inactive”; with `Cc1cccc(OCC(=O)NCCCNC(=O)c2ccccn2)c1`, “inactive”; with `COC(=O)Cc1ccc(OCC(=O)Nc2ccc(OC(F)(F)F)cc2)cc1`, “inactive”.
With `CN(C)C(=O)c1ccc2c(c1)C1C3CCC(C3)C1C(c1ccccc1)N2` (stereo unspecified) the figure was 18.4 µM (active); with `CCCC1CC(C)(C(=O)Cn2[nH]c(=O)ccc2=O)OC1=O` (stereo unspecified), “inactive”.
With `CC(C)OCCCn1c(SCC(=O)c2ccccc2)nc2c(sc3ccccc32)c1=O` the entry was “inactive”; with `Cc1cc(C)c(C)c(S(=O)(=O)N[C@@H](C)C(=O)OC(C)C(=O)NC(N)=O)c1C` (stereo partly specified), “inactive”.
Take `Cc1ccc(CNC(=O)CSc2c3c(nc4cc(Cl)ccc24)CCCC3)cc1`: the Potency was 14.6 µM (active).
Take `C[N+]1(CC(=O)c2cccs2)CCOCC1`: the Potency entry is “inactive”.
Take `O=C(OCCN=C1NS(=O)(=O)c2ccccc21)c1cccc([N+](=O)[O-])c1`: the Potency entry is “inactive”.
Consider `COc1cccc(NC(=O)Cn2c3ccc(F)cc3c3nc4n(c(=O)c32)CCS4)c1`, for which the Potency entry was “inactive”.
With `COc1cccc(C(=O)n2ccc(-c3cccs3)n2)c1` the entry was “inactive”; with `CC(=O)Nc1cccc(-c2ccnc3c2CC(C)(C(=O)NCc2ccco2)O3)c1` (stereo unspecified), 2.91 µM (active); with `CC(C)=CC1C(C(=O)O)C1(C)C` (stereo unspecified), “inactive”.
With `Cc1c(NS(=O)(=O)c2ccc(Cl)cc2)c(=O)n(-c2ccccc2)n1C` the entry was “inactive”; with `Cc1ccccc1NC(=O)Cn1c(=O)n(Cc2ccco2)c(=O)c2ccc(C(=O)NC3CCCC3)cc21`, “inactive”; with `CNC(=O)N1c2ccccc2C=Cc2ccccc21`, “inactive”.
For the compound `COCCn1c(=O)c(-c2cccc(F)c2)nc2cncnc21`, the Potency entry is “inactive”.
Consider `N#Cc1ccc(CSc2ncccn2)cc1`, for which the Potency result was “inactive”.
Then `Cc1ccccc1C(=O)N1CCC(C(=O)Oc2ccc(C#N)cc2)CC1`, with “inactive”.
Consider `COc1cccc(CNc2nc(NCc3ccccc3OC)nc3ccsc23)c1`, for which the Potency was 9.2 µM (active).
As for `O=C(COc1ccc(S(=O)(=O)NCc2ccccc2)cc1)N1CCOCC1`, the Potency entry was “inactive”.
With `CCCCCCCC[n+]1cccc(C(=O)N2c3c(nc(N)[nH]c3=O)NC(C)C2C)c1` (stereo unspecified) the entry was “inactive”.
Consider `C=CCN(C(=O)Nc1ccc2c(c1)nc(C)n2C)c1ccccc1`, for which the Potency result was “inactive”.
Turning to `O=P(c1ccc2c(c1)OCCO2)(N1CCOCC1)N1CCOCC1`, the Potency result was “inactive”.
Take `C/C(=N\NC(N)=S)c1cccnc1`: the Potency result was “inactive”.
Consider `COC(=O)c1ccc(CSc2nncn2C)cc1`, for which the Potency entry is “inactive”.
Then `CCCCCCCCN1C(=O)[C@H](CC(=O)NCc2cccc3ccccc23)C[C@@]2(C(=O)OC)CCCCC=C12`, with 20.6 µM (active); and `O=C(CN1CCOCC1)Nc1c(Cl)cc(Cl)cc1Cl`, with “inactive”; and `CCCCn1c(N)c(N2CCOCC2)c(=O)n(CC(=O)NCCc2ccccc2)c1=O`, with “inactive”.
Then `O=C(COC(=O)c1cccnc1Cl)NC12CC3CC(CC(C3)C1)C2`, with “inactive”; and `CC1CN(C2CCN(C(=O)COc3ccccc3)CC2)CC(C)O1` (stereo unspecified), with “inactive”; and `O=C(Nc1cccc(NC(=O)c2ccccc2[N+](=O)[O-])c1)c1ccccc1Cl`, with “inactive”.
Then `O=C1[C@H]2[C@@H](c3ccc(C(F)(F)F)cc3)N[C@]3(CCCN(Cc4ccc(Cl)cc4)C3=O)[C@H]2C(=O)N1Cc1ccccc1`, with 20.6 µM (active); and `CCOc1ccc(Nc2nc(Cc3nnc(SCC(=O)NC4CCCC4)n3C)cs2)cc1`, with “inactive”; and `CN(C)C(=O)c1cccc(-c2cnc3sc(NCc4ccc5c(c4)OCO5)nn23)c1`, with 13 µM (active).
